Assay results taken from PubChem BioAssay AID1159580 (chemical genetic matrix, 2015).
Screen size: about 5,500 compounds; about 2,000 (36%) were called active. Roughly 18% stayed inconclusive and do not appear here. Cut-off read from the data, not from the text of the source: active = normalized growth mostly below about 0.91 (no sharp cut-off); inconclusive = no clear call, values can overlap the other calls; inactive = mostly above about 0.92. The list shows a part of the results.

Test: chemical genetic growth profiling, strain panel (AID 1159580);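 note: tested at 20 µM; growth read once vehicle control cultures reached saturation at 30 °C; 1 = growth at the plate median or of vehicle wells; lower values mean less growth of the strain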
Settings: growth OD

Measured: normalized growth

O=C1OCCN1/N=C\c1ccc([N+](=O)[O-])o1
active: S. cerevisiae deletion strains, locus YLR039C, strain RIC1, stronger effect = lower value 0.657 | S. cerevisiae deletion strains, locus YLR268W, strain sec22, stronger effect = lower value 0.831 | S. cerevisiae deletion strains, locus YML032C, strain rad52, stronger effect = lower value 0.494 | S. cerevisiae deletion strains, locus YMR058W, strain fet3, stronger effect = lower value 0.79 | S. cerevisiae deletion strains, locus YNL153C, strain GIM3, stronger effect = lower value 0.842 | S. cerevisiae deletion strains, locus YNL248C, strain rpa49, stronger effect = lower value 0.84 | S. cerevisiae deletion strains, locus YNL250W, strain rad50, stronger effect = lower value 0.713 | S. cerevisiae deletion strains, locus YNR052C, strain pop2, stronger effect = lower value 0.899 | S. cerevisiae deletion strains, locus YOR184W, strain ser1, stronger effect = lower value 0.862 | S. cerevisiae deletion strains, locus YOR231W, strain MKK1, stronger effect = lower value 0.777 | S. cerevisiae deletion strains, strain wtn01, stronger effect = lower value 0.87
inactive: S. cerevisiae deletion strains, locus YJR075W, strain HOC1, stronger effect = lower value 0.981 | S. cerevisiae deletion strains, locus YKL009W, strain mrt4, stronger effect = lower value 0.915 | S. cerevisiae deletion strains, locus YKL068W, stronger effect = lower value 0.999 | S. cerevisiae deletion strains, locus YKL085W, strain MDH1 (second series), stronger effect = lower value 0.99 | S. cerevisiae deletion strains, locus YKL085W, strain MDH1, stronger effect = lower value 0.99 | S. cerevisiae deletion strains, locus YKL160W, strain elf1, stronger effect = lower value 0.984 | S. cerevisiae deletion strains, locus YKR001C, strain vps1, stronger effect = lower value 0.938 | S. cerevisiae deletion strains, locus YKR026C, strain gcn3, stronger effect = lower value 1 | S. cerevisiae deletion strains, locus YKR091W, strain srl3, stronger effect = lower value 0.997 | S. cerevisiae deletion strains, locus YLL001W, strain dnm1, stronger effect = lower value 0.978 | S. cerevisiae deletion strains, locus YLL026W, stronger effect = lower value 0.988 | S. cerevisiae deletion strains, locus YLL041C, strain sdh2, stronger effect = lower value 1 | S. cerevisiae deletion strains, locus YLR027C, strain aat2, stronger effect = lower value 0.955 | S. cerevisiae deletion strains, locus YLR058C, strain SHM2, stronger effect = lower value 0.967 | S. cerevisiae deletion strains, locus YLR102C, strain apc9, stronger effect = lower value 0.988 | S. cerevisiae deletion strains, locus YLR113W, strain HOG1, stronger effect = lower value 0.869 | S. cerevisiae deletion strains, locus YLR221C, strain rsa3, stronger effect = lower value 0.975 | S. cerevisiae deletion strains, locus YLR258W, strain gsy2, stronger effect = lower value 0.976 | S. cerevisiae deletion strains, locus YLR262C, strain YPT6 (second series), stronger effect = lower value 0.888 | S. cerevisiae deletion strains, locus YLR262C, strain YPT6, stronger effect = lower value 0.683 | S. cerevisiae deletion strains, locus YLR320W, strain mms22, stronger effect = lower value 0.956 | S. cerevisiae deletion strains, locus YLR330W, strain CHS5, stronger effect = lower value 1 | S. cerevisiae deletion strains, locus YLR342W, strain FKS1 (second series), stronger effect = lower value 0.943 | S. cerevisiae deletion strains, locus YLR342W, strain FKS1, stronger effect = lower value 1 | S. cerevisiae deletion strains, locus YLR357W, strain rsc2, stronger effect = lower value 1.03 | S. cerevisiae deletion strains, locus YLR370C, strain arc18, stronger effect = lower value 0.942 | S. cerevisiae deletion strains, locus YLR371W, strain rom2, stronger effect = lower value 0.99 | S. cerevisiae deletion strains, locus YLR384C, strain iki3, stronger effect = lower value 1 | S. cerevisiae deletion strains, locus YLR418C, strain cdc73, stronger effect = lower value 0.847 | S. cerevisiae deletion strains, locus YML016C, strain PPZ1, stronger effect = lower value 0.987 | S. cerevisiae deletion strains, locus YML120C, strain ndi1, stronger effect = lower value 0.965 | S. cerevisiae deletion strains, locus YML124C, strain tub3, stronger effect = lower value 1.01 | S. cerevisiae deletion strains, locus YMR078C, strain ctf18, stronger effect = lower value 0.976 | S. cerevisiae deletion strains, locus YMR125W, strain sto1, stronger effect = lower value 0.93 | S. cerevisiae deletion strains, locus YMR129W, stronger effect = lower value 1 | S. cerevisiae deletion strains, locus YMR205C, strain PFK2, stronger effect = lower value 1.02 | S. cerevisiae deletion strains, locus YMR223W, strain ubp8, stronger effect = lower value 0.91 | S. cerevisiae deletion strains, locus YMR231W, strain pep5, stronger effect = lower value 0.998 | S. cerevisiae deletion strains, locus YMR307W, strain GAS1, stronger effect = lower value 0.761 | S. cerevisiae deletion strains, locus YNL067W, strain RPL9B, stronger effect = lower value 0.97 | S. cerevisiae deletion strains, locus YNL071W, strain lat1, stronger effect = lower value 0.997 | S. cerevisiae deletion strains, locus YNL128W, strain TEP1, stronger effect = lower value 0.997 | S. cerevisiae deletion strains, locus YNL183C, strain NPR1, stronger effect = lower value 0.848 | S. cerevisiae deletion strains, locus YNL209W, strain ssb2, stronger effect = lower value 0.979 | S. cerevisiae deletion strains, locus YNL233W, strain BNI4, stronger effect = lower value 0.987 | S. cerevisiae deletion strains, locus YNL271C, strain bni1, stronger effect = lower value 0.978 | S. cerevisiae deletion strains, locus YNL298W, strain CLA4, stronger effect = lower value 0.95 | S. cerevisiae deletion strains, locus YNL307C, strain MCK1, stronger effect = lower value 0.955 | S. cerevisiae deletion strains, locus YNL322C, strain KRE1 (second series), stronger effect = lower value 0.992 | S. cerevisiae deletion strains, locus YNL322C, strain KRE1, stronger effect = lower value 0.999 | S. cerevisiae deletion strains, locus YNR049C, strain mso1, stronger effect = lower value 1.02 | S. cerevisiae deletion strains, locus YOL006C, strain TOP1, stronger effect = lower value 0.891 | S. cerevisiae deletion strains, locus YOL012C, strain htz1 1.16 | S. cerevisiae deletion strains, locus YOL147C, strain pex11, stronger effect = lower value 0.991 | S. cerevisiae deletion strains, locus YOR001W, strain rrp6, stronger effect = lower value 0.904 | S. cerevisiae deletion strains, locus YOR061W, strain CKA2, stronger effect = lower value 0.988 | S. cerevisiae deletion strains, locus YOR069W, strain VPS5, stronger effect = lower value 0.992 | S. cerevisiae deletion strains, locus YOR070C, strain gyp1, stronger effect = lower value 1.01 | S. cerevisiae deletion strains, locus YOR080W, strain dia2, stronger effect = lower value 0.986 | S. cerevisiae deletion strains, locus YOR083W, strain WHI5, stronger effect = lower value 0.962 | S. cerevisiae deletion strains, locus YOR106W, strain vam3, stronger effect = lower value 0.938 | S. cerevisiae deletion strains, locus YOR136W, strain idh2, stronger effect = lower value 0.959 | S. cerevisiae deletion strains, locus YOR144C, strain elg1, stronger effect = lower value 0.969 | S. cerevisiae deletion strains, locus YOR265W, strain rbl2, stronger effect = lower value 0.997 | S. cerevisiae deletion strains, locus YOR270C, strain vph1, stronger effect = lower value 0.92 | S. cerevisiae deletion strains, locus YOR290C, strain snf2, stronger effect = lower value 0.912 | S. cerevisiae deletion strains, locus YOR316C, strain cot1, stronger effect = lower value 0.999 | S. cerevisiae deletion strains, locus YPL051W, strain arl3, stronger effect = lower value 0.943 | S. cerevisiae deletion strains, locus YPL055C, strain LGE1, stronger effect = lower value 0.882 | S. cerevisiae deletion strains, locus YPL078C, strain atp4, stronger effect = lower value 0.932 | S. cerevisiae deletion strains, locus YPL106C, strain sse1, stronger effect = lower value 0.889 | S. cerevisiae deletion strains, locus YPL240C, strain hsp82, stronger effect = lower value 1.01 | S. cerevisiae deletion strains, locus YPL241C, strain CIN2, stronger effect = lower value 0.988 | S. cerevisiae deletion strains, locus YPL256C, strain CLN2, stronger effect = lower value 0.909 | S. cerevisiae deletion strains, locus YPR119W, strain clb2, stronger effect = lower value 0.989 | S. cerevisiae deletion strains, locus YPR141C, strain kar3, stronger effect = lower value 0.993 | S. cerevisiae deletion strains, locus YPR163C, strain tif3, stronger effect = lower value 0.993 | S. cerevisiae deletion strains, locus YPR167C, strain met16, stronger effect = lower value 0.986 | S. cerevisiae strains, strain wild type, stronger effect = lower value 0.99
